According to PubChem BioAssay AID588590 (National Center for Advancing Translational Sciences (NCATS), 2011):
The whole screen tested about 390,000 compounds, of which about 4,000 (1%) were called active. Roughly 7% stayed inconclusive and do not appear here. Calls come from the whole dose curve; as a rule, active = well fitted inhibition curve with a large enough effect; inconclusive = small, poorly fitted or top-dose-only effect, or another doubt; inactive = no such curve, though single readings can be large or run the other way. For the sample, actives were picked, then their nearest neighbours and some compounds at random.

target: DNA polymerase iota (Homo sapiens) (UniProt Q9UNA4); experiment: qHTS for Inhibitors of Polymerase Iota; settings: Pol iota fluorescent replication assay, 10 min; series mostly up to 115 µM; activity, negative = inhibition: at the top concentration
Description: DNA polymerases, such as Pol iota, are specifically involved in DNA repair. Pol iota specifically plays an important role in translesion synthesis, where the normal high-fidelity DNA polymerases cannot proceed and DNA synthesis stalls. […] Thus, while pol eta's (and most likely iota's) normal function is to protect humans against the deleterious consequences of DNA damage, under certain conditions they can have deleterious effects on human health. As a consequence, we propose to utilize a high throughput replication assay to identify small molecule inhibitors of pol iota.
In a collaboration between the National Institute of Child Health & Human Development (NICHD) and NIH Chemical Genomics Center, a high-throughput, fluorescent screen was developed to screen the NIH Molecular Libraries Small Molecule Repository (MLSMR). This screen is used to identify inhibitors of pol iota.
NIH Chemical Genomics Center [NCGC]
NIH Molecular Libraries Probe Centers Network [MLPCN]
Assay Submitter (PI): Roger Woodgate, NICHD)
Three microliters of reagents (buffer in column 3 and 4 as negative control and 10 nM Pol iota in columns 1, 2, and 5-48) will be dispensed into 1,536-well black solid-bottomed plate. Compounds (23 nL) will be transferred via Kalypsys pin tool equipped with 1536-pin array. The plates will then be incubated for 15 min at room temperature, and 1 µL substrate (50 nM final concentration) will be added to start the reaction and kinetically read twice at 0 min and 10 min on the Viewlux reader.
Potency is the fitted concentration of half-maximal effect.

Chain of DNA polymerase iota (Homo sapiens) (Q9UNA4 whole entry, looked up): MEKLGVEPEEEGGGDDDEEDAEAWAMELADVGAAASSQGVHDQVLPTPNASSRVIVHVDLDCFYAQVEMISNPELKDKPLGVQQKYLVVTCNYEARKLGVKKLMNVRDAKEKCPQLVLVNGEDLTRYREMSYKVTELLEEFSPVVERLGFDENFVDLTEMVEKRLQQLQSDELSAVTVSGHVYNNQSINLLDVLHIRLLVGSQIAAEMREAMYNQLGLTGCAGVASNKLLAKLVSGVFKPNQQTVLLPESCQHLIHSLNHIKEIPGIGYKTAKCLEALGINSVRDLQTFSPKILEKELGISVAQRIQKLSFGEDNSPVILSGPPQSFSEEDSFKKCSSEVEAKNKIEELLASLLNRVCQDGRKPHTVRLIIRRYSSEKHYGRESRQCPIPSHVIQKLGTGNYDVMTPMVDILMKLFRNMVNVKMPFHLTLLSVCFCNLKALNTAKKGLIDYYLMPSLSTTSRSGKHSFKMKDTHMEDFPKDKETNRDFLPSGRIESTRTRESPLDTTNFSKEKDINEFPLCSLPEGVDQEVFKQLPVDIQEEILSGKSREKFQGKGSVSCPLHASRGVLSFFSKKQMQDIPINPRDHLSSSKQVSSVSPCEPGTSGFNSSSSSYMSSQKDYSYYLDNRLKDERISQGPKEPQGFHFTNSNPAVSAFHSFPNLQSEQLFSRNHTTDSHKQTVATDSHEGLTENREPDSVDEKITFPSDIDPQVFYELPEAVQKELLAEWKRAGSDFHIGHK

activity, negative = inhibition, inactive:
CCc1cccc(-n2nnc(-c3nsc(NC(=O)c4ccc(C)cc4)n3)c2C)c1 10.3%
COc1ccc2c(c1)C=C(C(=O)NCc1cc(Br)ccc1OC)CO2 24.9%
CC(C)(C)n1c(=O)[nH]c2c(c1=O)CCC2 4.41%
COc1ccc(NC(=O)c2ccc3oc(=O)c(S(=O)(=O)c4ccc(F)cc4)cc3c2)c(OC)c1 18.3%
COc1ccc(-c2oc3ncnc(NCCCO)c3c2-c2ccc(OC)cc2)cc1 97.6%
COC(=O)c1ccc(NC(=O)CCc2c(C)nn(-c3ccc(N4CCCC4)nn3)c2C)cc1 3.11%
COc1ccc(-c2nc(S(=O)(=O)c3ccccc3)c(N3CCCCC3)o2)cc1 8.68%
Cc1ccc(OCC(=O)NCCCNC(=O)c2cccnc2)cc1C -14.2%
CC(C)NC(=O)C1CCC(Cn2c(=O)c3sccc3n(Cc3ccc(F)cc3)c2=O)CC1 (centres undefined) -3.5%
Fc1ccc(CSc2nc(NCc3ccccc3)c3ccccc3n2)cc1 2.18%
CCn1c(C(=O)Nc2cc(Cl)ccc2C)cc2sc(Cl)cc21 36.3%
NC(=O)Nc1ccc(/C=C/c2ccnc3ccccc23)cc1 24.2%
COc1ccc(/C=C/c2ccnc3ccccc23)cc1OC 3.3%
COc1ccc(OC)c(NC(=O)/C=C/c2ccc(C)o2)c1 -16%
Cc1ccc(N2CC(c3nnc(Cc4ccccc4Cl)o3)CC2=O)cc1 (centres undefined) -8.99%
Cc1ccc(-c2nn(-c3ccccc3)cc2/C=C/C(=O)Nc2cccc(S(N)(=O)=O)c2)cc1 6.92%
CC(C)Oc1ccc(CNC(=O)C2CCN(c3nc4ccccc4n(C)c3=O)CC2)cc1 29.1%
COc1ccc(CCNC(=O)c2ccc3c(c2)nc(C)n3-c2ccc(Br)cc2)cc1OC -17%
Cc1cc(-c2n[nH]c(=S)n2-c2ccc(C)c(C)c2)no1 -3.17%
CC1CCCN(c2nc3c(S(=O)(=O)c4ccc(C(C)C)cc4)nnn3c3ccsc23)C1 (centres undefined) 28.7%
C=CCOc1c(Br)cc(/C=N\n2nnnc2N)cc1OC 8.73%
COC(=O)/C=C\C(=O)Nc1cccc([N+](=O)[O-])c1 0.272%
CCN1CCN(CCCNC(=O)c2cnn(-c3ccc(C)cc3C)c2C2CCN(C(=O)OC(C)(C)C)CC2)CC1 28.9%
CCc1ccc(N2CC(C(=O)N3CCCCCC3)CC2=O)cc1 (centres undefined) -6.39%
COc1cccc(NC(=O)CN2C(=O)c3ccccc3Sc3ncccc32)c1 187%
COc1ccccc1OC(C)C(=O)Nc1ccc(S(=O)(=O)Nc2nccs2)cc1 (centres undefined) 76.1%
CCCCNC(=O)c1c[nH]c2ccc(S(=O)(=O)Nc3ccc(OCC)cc3)cc2c1=O -18.8%
CCOc1ccc(-c2cc3nc(C4CCN(C(=O)OC(C)(C)C)CC4)c(C(=O)Nc4cccc(CC)c4)cn3n2)cc1 31%
Cc1[nH]n(-c2ccc([N+](=O)[O-])cc2)c(=O)c1C=NCCN1CCN(C(=O)c2ccccc2F)CC1 2.23%
Cc1ccccc1-n1c(=O)c2ccccc2n(Cc2ccc(F)cc2)c1=O 28.7%
O=C(O)c1ccc2c(=O)n3c(nc2c1)/C(=C/c1ccc(Cl)c([N+](=O)[O-])c1)CC3 123%
CC(C)CC(NS(=O)(=O)c1ccc2c(c1)oc(=O)n2C)C(=O)NCc1ccccc1Cl (centres undefined) -6.47%
CCOc1ccc(N(C)S(=O)(=O)c2cc(-c3cnc(C)o3)ccc2OC)cc1 10.1%
COc1ccc(-c2cc(C(F)(F)F)n3nc(-c4ccccc4)cc3n2)cc1OC 3.5%
COC(=O)c1ccccc1NC(=O)c1ccc2c(=O)n3c(nc2c1)CCCCC3 17%
CCOC(=O)c1ccc(NC(=O)c2csc3c2CCCCC3)cc1 45.5%
COc1ccccc1C(=O)Nc1c(C(=O)Nc2ccc(C)cc2)oc2ccccc12 22.7%
Cc1cccc(CCNC(=O)c2ccc3c(c2)nc2n3CCC(C)C2)c1 (centres undefined) 21.1%
COc1ccc(CCNC(=O)c2nn(C)c3c2CSc2ccccc2-3)cc1OC -19.9%
COc1cc2nc(N3CCCN(C)CC3)nc(NC3CC3)c2cc1OC 28.6%
CCOc1ccc(C(=O)/C=C/c2cn(CC(O)CN3CCCCCC3)c3ccccc23)cc1 (centres undefined) -23.7%
COc1ccc(CNC(=O)CCC(=O)Nc2nnc(C(C)C)s2)cc1 39.1%
CCCC(=O)N1c2ccc(-c3csc(N)n3)cc2CC1C (centres undefined) -5.87%
CN(Cc1ccccc1)c1ncnc2onc(-c3ccc(F)cc3)c12 -14.9%
Cc1ccc2onc(CC(=O)N3CCN(c4ccc(Cl)cc4)CC3)c2c1 9.13%
O=C1CCC[C@@H]2C[C@@]3(C[C@@H]4CCN1[C@H]24)Nc1ccccc1NC3=NCc1ccccc1 114%
CC(=O)N1c2ccccc2N(Cc2ccc([N+](=O)[O-])cc2)C(=O)C1(C)C 18.7%
CCCN1CCC(=O)N(C(CSc2ccc(OC)cc2)Cc2ccccc2)CC1 (centres undefined) 14.6%
Cc1ccc(NC(=O)c2nc(S(=O)(=O)Cc3cccc(C)c3)ncc2Cl)cc1 -13.9%
Cc1ccccc1NC(=O)Cn1c(=O)n(Cc2ccco2)c(=O)c2ccc(C(=O)NC3CCCC3)cc21 11.1%
COc1ccccc1NC(=O)Cn1cnc2ccc(S(=O)(=O)N3CCC(C)CC3)cc2c1=O 2.42%
COc1ccc(CC(=O)n2nc(-c3cccnc3)nc2N)cc1 18.7%
CCc1cccc(C)c1Nc1c(-c2ccc(N(C)C)cc2)nc2ncccn12 7.92%
CCc1nn(CC(=O)N2CCN(CC)CC2)c(=O)c2cccn12 -19.7%
CCOc1ccc(NC(=O)C/C(C)=N/NC(=O)Cc2cccs2)cc1 16.3%
O=C(NC1CC(=O)N(c2ccccc2)C1)c1ccco1 (centres undefined) 18.3%
CCOC(=O)c1[nH]c(C)c(CCC(=O)N2CCN(c3ccccc3)CC2)c1C 17.9%
O=C(N/N=C/c1cccc(OC(=O)c2ccc([N+](=O)[O-])cc2)c1)c1cccnc1 148%
Cc1ccc(C(=O)N/C(=C\c2ccco2)C(=O)N2CCSCC2)cc1C 21.8%
O=C(CNC(=O)c1ccc2ccccc2c1)Nc1ncccc1O 32%
O=C(Nc1ccc(-c2ccc3nncn3n2)cc1)C1CCCCC1 37.4%
CCc1ccc(CNC(=O)c2cc3c(=O)n(CC)c4ccccc4c3s2)cc1 -4.94%
CCc1ccc(OCCCn2c(CCCNC(=O)C3CCCCC3)nc3ccccc32)cc1 22.4%
CN(Cc1ccccc1)C(=O)c1cn(C)c2ccc(S(=O)(=O)N(C)C3CCCCC3)cc2c1=O 29.5%
CCN(CC(=O)Nc1ccc(C)c(S(=O)(=O)N(C)C)c1)Cc1ccccc1 41.7%
Cc1ccc(-c2nn3c(=O)cc(CN4CCN(C(=O)Nc5cccc(C(F)(F)F)c5)CC4)nc3s2)cc1 34.4%
Cc1cc2occ(CC(=O)NNC(=O)c3ccccc3F)c2cc1C 9.31%
O=C(CN1C(=O)c2cccc3cccc1c23)Nc1ccccc1 120%
COC(=O)c1cc(NC(=O)c2cnc(SC)nc2-c2ccccc2)cc(C(=O)OC)c1 29.1%
COc1ccc(Cl)cc1NC(=O)CCC(=O)c1ccc(C)cc1 23.5%
Cc1ccc(Cl)cc1N1CCN(C(=O)C2CCC(CNS(=O)(=O)c3cccs3)CC2)CC1 (centres undefined) 4.99%
CCNC(=O)CC1C(=O)N(c2ccc(F)cc2)C(=O)N1Cc1ccc(C)cc1 (centres undefined) 23.2%
CC1CCN(C(=O)c2ccc3c(=O)n4c(nc3c2)CCCCC4)CC1 2.81%
Cc1cccc(OCC(=O)NCCNC(=O)c2cccnc2)c1 -19.7%
Cc1c(NC(=O)C(C)(C)C)cccc1-c1nc2ccccc2s1 11.4%
CC1CCCN(S(=O)(=O)c2ccc3[nH]c(=O)cc(C(=O)NCCc4ccc(Cl)cc4)c3c2)C1 (centres undefined) 4.12%
CCOC(=O)C/C(C)=N\Nc1ccc([N+](=O)[O-])cc1[N+](=O)[O-] -3.02%
Cc1ccc(Nc2c(-c3ccc(C)cc3)nc3cnccn23)cc1 9.48%
COc1cc2[nH]c(C)c(CCN3CCN(c4ccccc4)CC3)c2cc1OC 14.1%

Potency, active:
O=C(O)c1cccnc1NC1CCCC1 89.1 µM
CCOc1ccccc1NC(=O)Cc1cccs1 44.7 µM
C=CCn1c(=S)[nH]c2scc(-c3ccco3)c2c1=O 4.47 µM
CCc1ccc(NC(=O)C2CCCN2S(=O)(=O)c2ccc3nc(-c4ccccc4)[nH]c3c2)cc1 (centres undefined) 89.1 µM
O=C(N/N=C/c1ccco1)c1ccc(C(=O)N/N=C/c2ccco2)o1 50.1 µM
COc1ccccc1NC(=O)CN1C(=O)c2ccccc2Sc2ccc(C(=O)N3CCCC3)cc21 79.4 µM
Cc1cc(C)c2nc(-c3ccco3)cc(C(=O)O)c2c1 11.2 µM
C=C(C)C(=O)Nc1cccc(C2=NOC3(C2)C[C@H](C(N)=O)N(C(=O)C(c2ccccc2)c2ccccc2)C3)c1 (some centres undefined) 31.6 µM
O=C(CCl)Nc1ccc(Sc2ccc(NC(=O)CCl)cc2)cc1 39.8 µM
COc1ccc(NC(=O)c2ccco2)cc1NC(=O)COc1ccc(C)c(C)c1 70.8 µM
C=CC1=C(C(=O)O)N2C(=O)[C@@H](NC(=O)/C(=N\OCC(=O)O)c3csc(N)n3)[C@H]2SC1 50.1 µM
CCOC(=O)N1CCC(c2cc(=O)n(-c3ccccc3)[nH]2)CC1 1.41 µM
COC(=O)c1ccc(COc2ccc(/C=C/C(=O)c3ccc(OC)c(CSCC(=O)O)c3)cc2OC)cc1 20 µM
Oc1ccc(N=Cc2sc3ccccc3c2Cl)cc1 8.91 µM
O=C(c1[nH]ncc1-c1ccc(Cl)cc1)C1CO1 (centres undefined) 56.2 µM
CN(C)NC(=O)C(NC(=O)c1ccc(N)cc1)C12CC3CC(CC(C3)C1)C2 (centres undefined) 35.5 µM
CN(C)S(=O)(=O)c1cccc(-c2nn(-c3ccccc3)cc2/C=C2\SC(=S)N(CC(=O)O)C2=O)c1 31.6 µM
O=[N+]([O-])c1ccc(C=Nc2ccc(Cl)cc2Cl)s1 39.8 µM
CCc1ccc2nc3sc(C(=O)Nc4nnc(CC)s4)c(N)c3cc2c1 22.4 µM
O=C1/C(=C\c2ccc([N+](=O)[O-])cc2)CS(=O)(=O)C/C1=C/c1ccc([N+](=O)[O-])cc1 11.2 µM
